Laboratory results taken from article PMC4336329 (PLoS ONE, 2015).
In all, about 310,000 compounds went through this assay and about 14,000 (4.5%) showed an effect of 50% or more. Effects have a minus sign here. The entries come from a sample that favours strong results as a whole.

molecular target: human ether-à-go-go-related gene (hERG) potassium channel (human, UniProt Q12809); assay: primary screen, population patch clamp on CHO cells stably expressing hERG; higher = less effect of the substance
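Further: peak tail current of the secondary pulse compared with the same well before compound.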

Sequence of human ether-à-go-go-related gene (hERG) potassium channel (Q12809 whole entry, looked up): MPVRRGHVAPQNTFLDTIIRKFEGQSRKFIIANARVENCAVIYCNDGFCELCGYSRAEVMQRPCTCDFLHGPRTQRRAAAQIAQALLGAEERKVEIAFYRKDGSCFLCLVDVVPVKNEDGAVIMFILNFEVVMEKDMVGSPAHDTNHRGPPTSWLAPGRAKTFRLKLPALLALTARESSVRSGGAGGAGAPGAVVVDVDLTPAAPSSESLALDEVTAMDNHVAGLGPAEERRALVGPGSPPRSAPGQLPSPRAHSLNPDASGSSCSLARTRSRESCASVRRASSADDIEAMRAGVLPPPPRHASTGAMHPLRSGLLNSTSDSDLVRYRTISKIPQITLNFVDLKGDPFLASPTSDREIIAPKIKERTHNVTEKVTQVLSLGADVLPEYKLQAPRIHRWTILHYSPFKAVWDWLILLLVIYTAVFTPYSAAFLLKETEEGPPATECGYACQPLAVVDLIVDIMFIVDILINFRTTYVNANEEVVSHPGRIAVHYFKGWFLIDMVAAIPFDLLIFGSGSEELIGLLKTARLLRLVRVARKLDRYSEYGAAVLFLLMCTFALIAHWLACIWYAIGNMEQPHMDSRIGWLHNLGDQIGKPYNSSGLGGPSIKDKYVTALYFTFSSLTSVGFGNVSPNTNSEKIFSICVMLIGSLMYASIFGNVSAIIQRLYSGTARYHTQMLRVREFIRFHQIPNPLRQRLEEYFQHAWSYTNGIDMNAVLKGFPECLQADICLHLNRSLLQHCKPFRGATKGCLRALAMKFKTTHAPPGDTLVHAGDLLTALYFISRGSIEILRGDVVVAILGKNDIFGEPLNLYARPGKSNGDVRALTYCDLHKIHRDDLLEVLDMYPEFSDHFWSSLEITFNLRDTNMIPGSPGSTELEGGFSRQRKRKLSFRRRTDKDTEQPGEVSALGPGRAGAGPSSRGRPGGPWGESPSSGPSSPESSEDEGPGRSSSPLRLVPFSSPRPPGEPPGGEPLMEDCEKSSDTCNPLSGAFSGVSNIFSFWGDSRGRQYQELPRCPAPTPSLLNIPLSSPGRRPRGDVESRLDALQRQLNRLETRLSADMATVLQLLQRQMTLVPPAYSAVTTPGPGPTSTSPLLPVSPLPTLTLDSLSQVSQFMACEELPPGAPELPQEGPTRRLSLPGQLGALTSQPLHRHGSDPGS

| SMILES | hERG current change (%, negative = inhibition) at 10uM |
| --- | --- |
| Cc1nc2c(-c3ccccc3)c(C)nn2c(C)c1CCC(=O)N1CCC2(CC1)OCCO2 | -40.5% |
| Br.COc1ccc(C2=CSC3=NCCN23)cc1Br | -50.7% |
| O=C(N/N=C/c1ccc(Br)s1)Nc1ccccc1 | 4.13% |
| Cc1cc(N2CCCC2)nc(-c2ccccc2O)n1 | -1.15% |
| O=C(CCCSc1nc2ccccc2[nH]1)NCc1ccccc1 | -23.9% |
| CCc1ccccc1SCc1noc(C(=O)NCC2CCCO2)c1C(=O)O (stereo not drawn) | 2.36% |
| CCc1ccc(Sc2cc(C(=O)NCCN3CCOCC3)c3ccccc3n2)cc1 | -56.2% |
| O=C(O)CNC1=NCCCCC1 | 0.366% |
| COC(=O)c1sc(N)c(C(=O)OC)c1CSc1nnnn1C | -12.2% |
| COc1ccc2[nH]c3c(c2c1)CCN[C@H]3C | -3.82% |
| CCOC(=O)N1CCN(c2nc3ccccc3nc2C(C#N)C(=O)NCCc2ccccc2)CC1 (stereo not drawn) | 7.98% |
| CCOc1ccc(N(CC(=O)Nc2nccs2)S(=O)(=O)c2c(C)noc2C)cc1 | -5.98% |
| CC(C)(C)c1ccc(/C=N/NC(=O)C[n+]2ccccc2)cc1.[Cl-] | 26% |
| O=C(CSc1nc2ccccc2c(=O)n1Cc1ccc(C(=O)NC2CC2)cc1)NCc1ccco1 | -51.5% |
| O=C(C1=C[C@H](C2CC2)C[C@H](OCCCCO)O1)N1CCN(Cc2ccccc2)CC1 | -12.5% |
| O=C(CC1Nc2ccccc2NC1=O)c1ccccc1 (stereo not drawn) | -2.01% |
| CN(c1ccc(C(=O)N2CCCCC2)cc1)S(=O)(=O)c1cccs1 | 8.46% |
| Cc1ccc(OCC(=O)Nc2ccc(C)c(S(=O)(=O)N3CCCCC3)c2)c([N+](=O)[O-])n1 | -45.4% |
| Cc1cc(C)c2sc(N(CCCN(C)C)C(=O)c3ccc(S(=O)(=O)N(C)C4CCCCC4)cc3)nc2c1.Cl | -81.4% |
| OC(CN1CCc2ccccc2C1)c1ccccc1 (stereo not drawn) | -9.09% |
| COC(CNC(=O)CCc1c(C)nc2c(-c3ccc(F)cc3)c(C)nn2c1C)OC | -21.8% |

| SMILES | hERG current change (%, negative = inhibition) at 10uM |
| --- | --- |
| CCCn1c(=NC(=O)c2c(-c3c(F)cccc3Cl)noc2C)c(C(=O)OCC)cc2c(=O)n3ccccc3nc21 | 5.26% |
| O=C(CNC(=O)c1cccs1)NCCN1CCN(c2ccccc2F)CC1 | -35.3% |
| CCCn1c(CN2CCN(C(=O)OCC)CC2)nc2cc(NC(C)=O)ccc21 | 12.8% |
| O=C(CN1CCN(c2ccccc2)CC1)Nc1cccc([N+](=O)[O-])c1 | 2.69% |
| Cc1ccc(N(CCC#N)C(=O)CSc2nnc3ccccn23)cc1 | -8.44% |
| COC(=O)c1[nH]c2ccccc2c1NC(=O)CN1CCCCCC1 | -21.5% |
| CCN(CC)S(=O)(=O)c1ccc(O)c(C(=O)OCC(=O)N(C)Cc2ccccc2)c1 | -55.4% |
| Oc1ccc(N=Nc2n[nH]c(-c3ccccc3)n2)cc1 | 9.94% |
| COc1cccc(NC(=S)N2CCN(c3ccc([N+](=O)[O-])cc3)CC2)c1 | -27.5% |
| COc1ccc(C2=NN(C(=O)CN3CCCC3)C(c3ccc(OC)cc3)C2)cc1 (stereo not drawn) | -40.7% |
| Brc1ccccc1OCCCN1CCCC1.O=C(O)C(=O)O | -12.4% |
| COc1cccc(N2CCN(c3ccc4nnc(CCC(=O)N5CCC(C)CC5)n4n3)CC2)c1 | -66.4% |
| O=C(Cc1ccc(Cl)cc1)NCCc1c[nH]c2ccccc12 | -19.8% |
| Cc1ccc(NC(=O)C2CSC3(C)CCC(=O)N23)cc1S(=O)(=O)N1CCOCC1 (stereo not drawn) | 2.81% |
| CCOC(=O)C1CCCN(Cc2c(Cl)cccc2Cl)C1 (stereo not drawn) | -6.47% |
| O=C(C1CC1)N1CCc2cc(S(=O)(=O)NCC3COc4ccccc4O3)ccc21 (stereo not drawn) | 6.27% |
| OCC1(CC2CCCCO2)CCN(Cc2nc3ccccc3[nH]2)CC1 (stereo not drawn) | 18% |
| CCOC(=O)Nc1cccc(C(=O)O)c1 | 8.63% |
| Cc1cc(=O)oc2c1ccc1ccccc12 | 18.7% |
| Cc1ccc(/C=N/Nc2cc(C)nc(NCc3ccccc3)n2)cc1 | -6.03% |
| O=C(Nc1ccc(F)cc1F)N1CCCN(c2ccc(C(F)(F)F)cn2)CC1 | -12.4% |
